From the supplement of paper PMC8975748
Structures can show the parent of a compound that is named as a salt.

test system: Saccharomyces cerevisiae BY4741 SeMeCo community; experiment: z-score of subpopulation abundance vs DMSO median, subpopulation auxotrophic for HL; higher = larger share of this subpopulation than in DMSO controls; conditions: 10 µM; 24 h; SM minimal medium; subpopulation (auxotrophy): HL
Procedure: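 Fluorescent four-plasmid SeMeCo (self-establishing metabolically cooperating S. cerevisiae BY4741 community; plasmids pH-mRuby2, pL-mWasabi, pU-eCFP, pM-TagRFP657) was grown 24 h in minimal SM medium with each Selleck FDA-approved drug at 10 µM in 384-well plates. Cells were fixed and imaged by high-content confocal microscopy. For each auxotrophic subpopulation (and the prototroph), a z-score gives the deviation from the DMSO vehicle-control population median.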

Structure (SMILES)	z-score of subpopulation abundance
CC1=C(C(=O)OCCN(Cc2ccccc2)c2ccccc2)C(c2cccc([N+](=O)[O-])c2)C(P2(=O)OCC(C)(C)CO2)=C(C)N1 (stereo not given) [Efonidipine]	0.79
CCOC(=O)c1ccc(N)cc1 [Benzocaine]	-1.2
C[C@@H]1CC(=O)NN=C1c1ccc(NN=C(C#N)C#N)cc1 [Levosimendan]	-0.63
COc1ccc(CC2c3cc(OC)c(OC)cc3CC[N+]2(C)CCC(=O)OCCCCCOC(=O)CC[N+]2(C)CCc3cc(OC)c(OC)cc3C2Cc2ccc(OC)c(OC)c2)cc1OC (stereo not given) [Atracurium Besylate]	1.4
CCOc1ccc2ccccc2c1C(=O)N[C@@H]1C(=O)N2[C@@H]1SC(C)(C)[C@@H]2C(=O)O [Nafcillin Sodium]	-0.51
CC(=O)Oc1ccc(C(=C2CCCCC2)c2ccc(OC(C)=O)cc2)cc1 [Cyclofenil]	0.25
O=c1cc(-c2ccc(O)c(O)c2)oc2cc(O)cc(O)c12 [Luteolin]	0.22
CCN1CCC[C@H]1CNC(=O)c1cc(S(N)(=O)=O)ccc1OC [Levosulpiride]	-0.21
NC(=O)N1c2ccccc2C=Cc2ccccc21 [Carbamazepine]	-0.72
CCN(CC)CCOC(=O)c1ccc(N)cc1 [Procaine HCl]	-0.7
NC(=O)c1ncn([C@@H]2O[C@H](CO)[C@@H](O)[C@H]2O)n1 [Ribavirin]	-0.89
C[C@](N)(Cc1ccc(O)c(O)c1)C(=O)O [Methyldopa]	-0.91
C[C@]12CC[C@@H]3c4ccc(O)cc4CC[C@H]3[C@@H]1C[C@@H](O)[C@@H]2O [Estriol]	-0.01
C[C@H]1O[C@@H](O[C@H]2[C@@H](O)C[C@H](O[C@H]3[C@@H](O)C[C@H](O[C@H]4CC[C@@]5(C)[C@H](CC[C@@H]6[C@@H]5C[C@@H](O)[C@]5(C)[C@@H](C7=CC(=O)OC7)CC[C@]65O)C4)O[C@@H]3C)O[C@@H]2C)C[C@H](O)[C@@H]1O [Digoxin]	-0.11
CCC(=O)Oc1ccc2c(c1)CCC1C2CCC2(C)C(OC(=O)CC)CCC12 (stereo not drawn) [Estradiol dipropionate(17-Beta-Estradiol-3,17-Dipropionate)]	-0.96
O=c1[nH]cnc2c1ncn2[C@@H]1O[C@H](CO)[C@@H](O)[C@H]1O [Isoprinosine]	-0.64
CC[C@H]1OC(=O)[C@H](C)[C@@H](O[C@H]2C[C@@](C)(OC)[C@@H](O)[C@H](C)O2)[C@H](C)[C@@H](O[C@@H]2O[C@H](C)C[C@H](N(C)C)[C@H]2O)[C@](C)(O)C[C@@H](C)C(=O)[C@H](C)[C@H]2OC(=O)O[C@@]21C [Erythromycin Cyclocarbonate]	1.2
CC(=O)Oc1ccccc1C(=O)O [Aspirin]	0.18
c1ccc(C2CN3CCSC3=N2)cc1 (stereo not given) [Tetramisole HCl]	0.08
O=C(O)C[C@H](O)C[C@H](O)/C=C/c1c(C2CC2)nc2ccccc2c1-c1ccc(F)cc1 [Pitavastatin Calcium]	1.83

Structure (SMILES)	z-score of subpopulation abundance
CC(C)COCC(CN(Cc1ccccc1)c1ccccc1)N1CCCC1 (stereo not given) [Bepridil hydrochloride]	1.07
CN(C)CCc1c[nH]c2ccc(C[C@H]3COC(=O)N3)cc12 [Zolmitriptan]	0.28
COc1ccc2cc(C(=O)O)ccc2c1 [6-Methoxy-2-naphthoic acid]	0.89
CN(C)[C@@H]1C(=O)C(C(N)=O)=C(O)[C@@]2(O)C(=O)C3=C(O)c4c(O)ccc(Cl)c4[C@@H](O)[C@H]3C[C@@H]12 [Demeclocycline HCl]	0.01
Cc1cc(NS(=O)(=O)c2ccc(N)cc2)no1 [Sulfamethoxazole sodium]	-1.13
CC(=O)OCC1=C(C(=O)O)N2C(=O)[C@@H](NC(=O)CSc3ccncc3)[C@H]2SC1 [Cephapirin Benzathine]	0.48
CC1(C)S[C@@H]2[C@H](NC(=O)C(C(=O)O)c3ccccc3)C(=O)N2[C@H]1C(=O)O (stereo not given in full) [Carbenicillin disodium]	-0.49
NS(=O)(=O)Cc1noc2ccccc12 [Zonisamide]	0.85
CCn1cc(C(=O)O)c(=O)c2ccc(C)nc21 [Nalidixic acid]	-0.13
CCOc1cc(N)c(Cl)cc1C(=O)NCC1CN(Cc2ccc(F)cc2)CCO1 (stereo not given) [Mosapride]	-0.5
CCCCCCCCN=c1ccn(CCCCCCCCCCn2ccc(=NCCCCCCCC)cc2)cc1 [Octenidine Dihydrochloride]	20
CC(=O)O[C@H]1C[C@@]2(C)[C@@H](C[C@@H](O)[C@H]3[C@@]4(C)CC[C@@H](O)[C@@H](C)[C@@H]4CC[C@@]32C)/C1=C(\CCC=C(C)C)C(=O)O [Fusidate Sodium]	1.13
CN1CCN(CCCN2c3ccccc3Sc3ccc(Cl)cc32)CC1 [Prochlorperazine dimaleate salt]	0.69
CN(C)CCCN1c2ccccc2Sc2ccc(Cl)cc21 [Chlorpromazine HCl]	-0.55
CCOC(=O)C1=C(COCCN)NC(C)=C(C(=O)OC)C1c1ccccc1Cl (stereo not given) [Amlodipine Besylate]	4.37
COC(=O)C1=C(C)NC(C)=C(C(=O)OCCN2CCN(C(c3ccccc3)c3ccccc3)CC2)C1c1cccc([N+](=O)[O-])c1 (stereo not given) [Manidipine 2HCl]	2.26
OCCN(CCO)c1nc(N2CCCCC2)c2nc(N(CCO)CCO)nc(N3CCCCC3)c2n1 [Dipyridamole]	6.01
OB1OCc2cc(F)ccc21 [Tavaborole (AN-2690)]	17.6
CN[C@@H]1[C@@H](O)[C@@H](O[C@@H]2[C@@H](O)[C@H](O[C@H]3OC(CN)=CC[C@H]3N)[C@@H](N)C[C@H]2N)OC[C@]1(C)O [Sisomicin sulfate]	0.51
CONC(=O)Nc1ccc(-c2sc3c(c2CN(C)C)c(=O)n(-c2ccc(OC)nn2)c(=O)n3Cc2c(F)cccc2F)cc1 [Relugolix]	-0.26
